# Assay outcomes: PubChem BioAssay, Sanford-Burnham Center for Chemical Genomics
# CYP2C19 activ – human CYP2C19 activators, primary screen, biochemical, luminescence | Cytochrome P450 2C19 (Homo sapiens), P33261 | recombinant CYP2C19, luciferin-H EGE luminescence; stronger effect = higher value; 0 = fully inhibited enzyme, 1 = untreated enzyme | activation factor at 5 µM | 96,000 tested, under 10 active | AID 1025, 2008;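 active = activation factor of at least 2 at 5 µM in the primary screen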;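 note: 0 = wells with 2.5 mM tranylcypromine and 1 = vehicle-only wells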
# CYP2C19 inh – blockers of cytochrome P450 2C19 activity – biochemical, luminescence, ADME assay, primary screen | P33261 | CYP2C19 Supersomes, luciferin-H EGE luminescence, 30 min | inhibition, % at 5 µM | 96,000 tested, 21% active;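 active = CYP2C19 inhibition above a set limit at 5 µM in the primary screen, cut at about 50% in these data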;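 note: plate controls were negative control wells for no effect and 2.5 mM tranylcypromine positive control for full effect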
# CYP2C9 activ – human CYP2C9 activators, primary screen, biochemical, luminescence | Cytochrome P450 2C9 (Homo sapiens), P11712 | recombinant CYP2C9, luciferin-H conversion; stronger effect = higher value; factor 1 = untreated enzyme, 0 = blocked | activation factor at 5 µM | 96,000 tested, 1.4% active;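 active = activation factor of 2 or more for CYP2C9 at a 5 µM dose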;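 note: 0 = sulfaphenazole-blocked wells and 1 = vehicle-only wells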
# CYP2C9 inh – blockers of cytochrome P450 2C9 activity – biochemical, luminescence, ADME assay, primary screen | CYP2C9 Supersomes, luciferin-H conversion | inhibition, % at 5 µM | 96,000 tested, 20% active;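 active = blocking of liver enzyme CYP2C9 beyond about 50% at 5 µM, limit read from the data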
# Mac1 fbg inh – inhibitors of CD11b/CD18 adhesion to fibrinogen, primary screen, K562 cells, luminescence. 93,000 tested, 0.54% active. Integrin beta-2 (Homo sapiens) + Integrin alpha-M (Homo sapiens), P05107+P11215. inhibition, % at 10 µM. ATPlite luminescence; Mn2+ added to activate the integrin;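 active = primary inhibition of 50% or more at 10 µM, then 40% or more on retest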
# Target sequence (P05107 whole entry, looked up, other chains not shown): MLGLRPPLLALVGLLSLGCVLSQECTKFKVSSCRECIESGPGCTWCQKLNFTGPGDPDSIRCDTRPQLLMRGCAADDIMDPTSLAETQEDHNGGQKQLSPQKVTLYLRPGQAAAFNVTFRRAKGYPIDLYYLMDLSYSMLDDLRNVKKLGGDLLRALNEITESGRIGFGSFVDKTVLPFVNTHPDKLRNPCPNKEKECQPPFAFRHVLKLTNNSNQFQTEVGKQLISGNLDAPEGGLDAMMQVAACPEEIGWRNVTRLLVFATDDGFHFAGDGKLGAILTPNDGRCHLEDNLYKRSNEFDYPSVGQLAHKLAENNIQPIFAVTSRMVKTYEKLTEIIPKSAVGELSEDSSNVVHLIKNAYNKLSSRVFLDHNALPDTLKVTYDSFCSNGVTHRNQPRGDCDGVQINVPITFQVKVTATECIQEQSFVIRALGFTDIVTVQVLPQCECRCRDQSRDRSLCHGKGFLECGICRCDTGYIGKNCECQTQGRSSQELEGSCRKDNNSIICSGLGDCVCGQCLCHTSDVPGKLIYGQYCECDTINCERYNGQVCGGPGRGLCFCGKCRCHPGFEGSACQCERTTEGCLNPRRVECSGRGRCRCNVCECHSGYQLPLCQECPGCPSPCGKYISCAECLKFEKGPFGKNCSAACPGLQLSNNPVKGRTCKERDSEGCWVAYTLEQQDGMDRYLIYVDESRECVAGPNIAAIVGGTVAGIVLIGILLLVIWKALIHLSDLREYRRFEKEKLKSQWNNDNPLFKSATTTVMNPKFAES
# CD11b adhes enh – enhancers of CD11b/CD18 adhesion to fibrinogen, primary screen, K562 cells, luminescence; AID 1499, 2009; activation, % at 10 µM; ATPlite luminescence; 93,000 tested, 0.07% active; Integrin beta-2 (Homo sapiens) + Integrin alpha-M (Homo sapiens), P05107+P11215;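 active = 10 µM primary screen giving 50% or more activity, confirmed by 40% or more on retest at that dose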
# The depositor's hits bear a star; . = no result shown. Most compounds without a hit are left out; they make up all but 28% or so of the library.
SMILES,CYP2C19 activ,CYP2C19 inh,CYP2C9 activ,CYP2C9 inh,Mac1 fbg inh,CD11b adhes enh
O=C(OCn1ncc(Cl)c(Cl)c1=O)c1cccc(C(F)(F)F)c1,0.3,66*,1.8,-80,.,.
COc1ccc(NC(NC(=O)c2ccc(OC)cc2)C(Cl)(Cl)Cl)cc1 (stereo unspecified),0.3,66*,0.2,84*,.,.
O=C(CN1CCCCCC1)NCCc1ccc(F)cc1,0.3,66*,0.8,15,-28,-6
COc1ccc(/C=C/c2nnc(NC(=O)CSc3ccc(Cl)cc3)s2)cc1,.,.,.,.,-11,87
CCCCC(CC)CNC(=O)c1ccc2c(c1)OCO2 (stereo unspecified),0.7,27,0.5,48,2,2
CCC(=O)c1ccccc1OCCN1C(=O)NC(C)(C)C1=O,0.3,75*,0.3,67*,10,-6
Cc1ccc(SCc2[nH]nc3c2C(c2cccnc2)C(C#N)=C(N)O3)cc1 (stereo unspecified),0.7,31,0.2,78*,-5,3
O=C(Nc1ncn[nH]1)c1ccc(Cl)c(S(=O)(=O)N2CCCCCC2)c1,1,1,1,2,-11,-2
CC1=C(C(=O)N2CCOCC2)C(c2ccc(C)cc2)NC(=S)N1 (stereo unspecified),.,.,.,.,-10,-2
O=C(COc1ccc(S(=O)(=O)Nc2ccccc2)cc1)NCc1cccnc1,.,.,.,.,2,-2
O=C(CCSc1nnc(-c2ccncc2)o1)Nc1ccc(F)cc1,0.1,85*,0.4,57*,27,1
CCOC(=O)c1c(NC(=O)CSc2nncn2C)sc(C)c1C,0.9,10,0.9,9,-9,1
O=C(/C=C/c1ccc(OCCCF)cc1)NCc1ccc(Cl)cc1,0.7,34,0.9,10,-12,9
CCc1nc(NCCCN2CCOCC2)c2oc3ccccc3c2n1,0.5,45,0.9,14,-18,3
O=C1C=C(NC2CC2)C2(CCCCC2)O1,0.9,6,0.9,5,-8,-1
Cc1cc(C)n(C(=O)CSc2nnc(SCC(=O)n3nc(C)cc3C)s2)n1,1.2,-20,1.1,-15,3,1
Cc1cc2nc(-c3ccc(SCC(=O)N4CCOCC4)nc3)[nH]c2cc1C,0.9,13,0.8,20,-16,-3
O=C(NCc1cccnc1)C1c2ccccc2C(=O)N1C1CCCCCC1 (stereo unspecified),0.3,68*,0.8,20,-15,-4
CCOc1ccc(-n2c(SCC(=O)Nc3ccc4c(c3)OCO4)nc3ccccc3c2=O)cc1,0.6,41,0.4,62*,-2,-5
Cc1ccc(S(=O)(=O)Nc2cc(-c3nn(C)c(=O)c4ccccc34)ccc2N2CCOCC2)cc1,0.1,93*,0.1,94*,5,3
CN1C(=O)C(O)(CC(=O)c2ccccn2)c2cc(Br)ccc21 (stereo unspecified),0.3,67*,0.9,6,-4,-5
Clc1ccccc1Cn1nnc2c(NCC3CC3)ncnc21,0.5,51*,3.4*,-239,-3,-2
O=C(Nc1ccc(Cl)cc1)OCc1cncs1,0,98*,0.1,89*,-6,-5
CCOC(=O)c1cc2occc2n1CC(=O)N1CCOCC1,0.9,9,1.1,-11,18,0
Cc1cccc(N2CCN(C(=O)CN3CCOc4ccccc43)CC2C)c1 (stereo unspecified),0.1,94*,0.5,54*,3,3
SMILES,CYP2C19 activ,CYP2C19 inh,CYP2C9 activ,CYP2C9 inh,Mac1 fbg inh,CD11b adhes enh
C=C(Cl)COc1ccc2c(CCC)cc(=O)oc2c1,0.8,23,0.7,27,-6,0
Cc1csc(NC(=O)c2cccc(Cn3nc(C)c(Br)c3C)c2)n1,0.1,93*,0.1,90*,40,-11
CCOC(=O)c1ccc(NC(=O)CN(Cc2ccc(Cl)cc2)S(C)(=O)=O)cc1,0.1,94*,0.2,83*,-6,1
COc1ccc(S(=O)(=O)N(CC(=O)NCC2CCCO2)c2ccc(F)cc2)cc1OC (stereo unspecified),0.5,53*,0.7,28,-10,-1
N#Cc1c(C(F)(F)F)cc(-c2cccs2)nc1SCc1cccnc1,0.4,57*,0.2,75*,.,.
O=C(COc1cccc(Oc2ccccc2)c1)Nc1ncccn1,0.6,38,0.9,11,-15,-4
